Shown are actives, neighbours in structure and some others; about 8.1% of the full set was active somewhere.
SW480 rerep = induces DNA re-replication in SW480 colon adenocarcinoma cells; SW480 DNA re-replication, Hoechst DNA content imaging, 48 h; Potency, µM (top dose mostly 46.1 µM), inactives show top-dose re-replication activation, most hits filed as activators; actives 1.8% (n = 340,000); AID 624297; also: % of control where 0% means no effect; nearly all actives have a fitted effect of over 55% in size
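Hoechst fluorescence of nuclei (405 nm excitation, 500-530 nm emission) measured by plate-scanning imager after 48 hr compound exposure at 37 C; re-replication scored as increased number of nuclei with elevated intensity.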
KB-3-1 tox = kills parental KB-3-1 adenocarcinoma cells; KB-3-1 viability, CellTiter-Glo ATP luminescence, 72 h; Potency, µM (doses to about 46.1 µM), usual class: cytotoxic; actives 1.4% (n = 400,000); AID 1347075; also: % is scaled to controls: 0 for no effect and ±100 for the full control effect; nearly all actives have a fitted effect of over 60% in size
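Parental KB-3-1 viability, qHTS format: 72 h compound exposure, 37 °C; CellTiter-Glo; media-only wells and DMSO plates as controls; concentration-effect fits on corrected data.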
KB-V1 cytotox = kills drug-selected multidrug resistant KB-V1 cells; actives 3.4% (n = 400,000); Potency, µM (top dose mostly 46.1 µM), hits mostly cytotoxic; AID 1347076; KB-V1 MDR cells viability, CellTiter-Glo, 72 h; also: % is scaled to controls: 0 for no effect and ±100 for the full control effect; nearly all actives have a fitted effect of over 60% in size
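KB-V1 MDR subline cells in DMEM (phenol-red free, 10% FBS) exposed to compounds in qHTS concentration series for 72 h at 37 degrees C. Viability read by CellTiter-Glo luminescence; concentration-effect curves fitted after normalization and correction.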
MCF10A rerep = induces DNA re-replication in MCF 10a normal breast cells; AID 624296; Potency, µM (titrated, usually from 46.1 µM), for the others: at the highest dose activity, positive = re-replication, actives largely listed as activators; actives 2.9% (n = 350,000); MCF 10A DNA re-replication, Hoechst nuclear intensity, 48 h; also: % of control where 0% means no effect; nearly all actives have a fitted effect of over 50% in size
ELG1 DNA repair = inhibitors of ELG1-dependent DNA repair in HEK293T cells. actives 2.3% (n = 330,000). HEK293T ELG1-luciferase reporter, luminescence, 16 h; DNA damage induced by 5-fluorouridine. AID 504467. Potency, µM (doses to about 46.1 µM), inactives show top-dose activity change, negative = inhibition, actives largely listed as inhibitors; also: % is scaled to controls: 0 for no effect and ±100 for the full control effect; nearly all actives have a fitted effect of over 55% in size
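Luminescence from the luciferase reporter, measured 30 min after ONE-Glo reagent at room temperature, was the read-out. Beforehand, 2,000 cells per well were exposed for 16 hr at 37 °C to 5-fluorouridine together with compound or vehicle.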
Active calls of the source: *; i = inactive; u = inconclusive; x = not tested or not shown; [ ] = another dose, or the depositor's remark. Calls follow the shape of the dose curve; as a rule, active = well fitted curve in the direction sought with a large enough effect; inconclusive = small, poorly fitted or top-dose-only effect, or another doubt; inactive = no such curve, though single readings can be large; an effect the other way counts as inactive or inconclusive. Potency is read from the fitted curve at half-maximal effect.

SMILES	SW480 rerep	KB-3-1 tox	KB-V1 cytotox	MCF10A rerep	ELG1 DNA repair
NS(=O)(=O)c1cccc(NC(=O)CCN2C(=O)C3CCCCC3C2=O)c1 (configuration not stated)	-2.6%	i	i	-2.1%	2.1%
COc1ccc2ccc3c(c2c1)N=C[C@]1(O3)N(C)c2ccccc2C1(C)C	14.6µM*	i	u	18.4µM*	-2.0%
Cc1c(CNC2CCCCC2)c(C(=O)O)c(C)n1Cc1ccc(Cl)cc1	x	i	i	x	x
CC(=O)c1c(C(C)=O)c(C)n(Cc2ccc3c(c2)OCO3)c1C	1.2%	13µM*	2.59µM*	3.2%	u
CC(C)Oc1cccc(NC(=O)C2(C)CCN2C(C)C)c1 (configuration not stated)	x	i	i	x	x
CCOC(=O)C1C(=O)C(C(C)=O)C(=O)CC1CC(C)SCC (configuration not stated)	-13.4%	i	20.6µM*	-5.7%	7.8%
O=S(=O)(c1cccc(Cl)c1)N1CCN(c2nc(-c3ccccc3)nc3ccccc23)CC1	x	u	i	x	x
C=C(C)Cn1c(Sc2nc3ccccc3[nH]2)nc2c1c(=O)[nH]c(=O)n2C	-23.1%	i	i	-0.6%	25.9µM*
O=C(Nc1nc2c(s1)CCCC2)c1cc(-c2ccncc2)nc2ccccc12	3.5%	u	i	-4.5%	u
Cc1ccc(/C=C/c2onc(C)c2S(=O)(=O)N2CCC(C(=O)N3CCN(c4cccc(C)c4)C(C)C3)CC2)cc1 (configuration not stated)	x	i	i	x	x
CCC(=O)N1CCc2cc(S(=O)(=O)CCC(=O)NCc3ccco3)ccc21	u	u	i	8.2µM*	-0.4%
Oc1ccc(C[C@H]2CNC(=S)N2CC2CCCN2C[C@H](Cc2ccc(O)cc2)N2C[C@H](Cc3ccccc3)N(CCc3ccccc3)C2=S)cc1 (some centres not stated)	u	23.1µM*	i	19.2%	x
COc1c(O[C@H]2O[C@@H](CO)[C@@H](O)[C@@H](O)[C@@H]2O)cc2c(c1OC)-c1ccc(SC)c(=O)cc1[C@H](NC(C)=O)CC2	0.4%[20.6 µM]	x	x	-0.4%[20.6 µM]	x
Cc1ccc(C)c(Nc2nnc(-c3ccc(C)c(S(=O)(=O)N4CCN(C)CC4)c3)c3ccccc23)c1	x	i	i	x	x
CN(C)CCNCCCNc1c2ccccc2nc2cccc([N+](=O)[O-])c12	u	0.0164µM*	i	u	x
CC(C)Cn1c(N)c(C(=O)COC(=O)c2cccc(Cl)c2)c(=O)n(C)c1=O	-3.8%	i	u	3.0%	20.6µM*
CC1(C)CC(=O)C(N=Nc2ccc3ncsc3c2)=C(O)C1	-7.8%	i	i	2.9%	x
CC(=O)O[C@@H]1C[C@H]2C(C)(C)C(=O)C=C[C@]2(C)[C@H]2CC[C@@]3(C)[C@H](c4ccoc4)OC(=O)[C@H]4O[C@]43[C@@]21C	4.11µM*	u	u	u	u
O=C(NCC1CCCCC1)c1cc2ccccc2cc1O	u	u	i	18.4µM*	u
Cc1ccc(-c2c(C(=O)NCc3ccccc3)oc(=O)c3ccccc23)cc1	-2.2%	i	u	3.0%	-26.2%
CCc1nn(CC(=O)N2CCN(c3cccc(C(F)(F)F)c3)CC2)c(=O)c2cccn12	x	i	i	x	x
CN(C)c1ccc(/C=N/n2c(C3CCCCC3)n[nH]c2=S)cc1	7.9%	i	i	u	-3.0%
CC(C)CC(NC(=O)C(COC(C)(C)C)NC(=O)C(Cc1ccc(O)cc1)NC(=O)C(CO)NC(=O)C(Cc1c[nH]c2ccccc12)NC(=O)C(Cc1cnc[nH]1)NC(=O)C1CCC(=O)N1)C(=O)NC(CCCN=C(N)N)C(=O)N1CCCC1C(=O)NNC(N)=O (configuration not stated)	-0.1%	x	x	-4.2%	x
O=C(O)CNc1nc(-c2ccccc2)nc2c1oc1ccccc12	1.0%	i	u	6.7%	3.5%
CCc1ccccc1NC(=O)CN(C)C(=O)CSc1nn(-c2ccccc2)c(=S)s1	u	i	i	-6.9%	-23.1%
COc1cc2c(cc1OC)C1(CCCC1)CNC2C (configuration not stated)	21.4%	i	i	u	u
COc1cc(-c2nnc(SCC(=O)c3cc(C)n(CC4CCCO4)c3C)o2)cc(OC)c1OC (configuration not stated)	10.2%	i	18.4µM*	23.4%	u
COc1ccccc1Nc1nc(-c2ccccc2F)nc2ccccc12	x	u	8.2µM*	x	x
O=C(COc1ccc(Br)cc1CO)Nc1ccc(S(=O)(=O)N2CCCCC2)cc1	-18.3%	i	i	6.4%	18.3µM*
CCOc1ccc(NC(=S)N(CCN2CCOCC2)Cc2cc3cc4c(cc3[nH]c2=O)OCO4)cc1	-37.9%	i	i	0.6%	20.6µM*
